Publication PMC5540273 (PLoS ONE, 2017)
“And” between values parts separate entries of the source, which are not always exact repeats. Equal entries are not always repeated. Where two headings read alike, the source gives them in different places.

Key:
INSRR = details: concentration: 1 μM, replicates: in singlicate, n = 1
INSR = details: concentration: 1 μM, replicates: in singlicate, n = 1
IRAK1 = details: concentration: 1 μM, replicates: in singlicate, n = 1
IRAK3 = details: concentration: 1 μM, replicates: in singlicate; n = 1
IRAK4 = details: concentration: 1 μM, replicates: in singlicate, n = 1
ITK = details: concentration: 1 μM, replicates: in singlicate, n = 1
[1] = test system: JAK1(JH1domain-catalytic); details: concentration: 1 μM, replicates: in singlicate, n = 1
[2] = test system: JAK1(JH2domain-pseudokinase); details: concentration: 1 μM, replicates: in singlicate, n = 1
[3] = test system: JAK2(JH1domain-catalytic); details: concentration: 1 μM, replicates: in singlicate, n = 1
[4] = test system: JAK3(JH1domain-catalytic); details: concentration: 1 μM, replicates: in singlicate; n = 1
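Note: KINOMEscan kinase panel screen.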

Compound | %Inh (INSRR) | %Inh (INSR) | %Inh (IRAK1) | %Inh (IRAK3) | %Inh (IRAK4) | %Inh (ITK) | %Inh [1] | %Inh [2] | %Inh [3] | %Inh [4] | %Inh (INSRR; 1 µM) | %Inh (INSR; 1 µM) | %Inh (IRAK1; 1 µM) | %Inh (IRAK4; 1 µM) | %Inh (ITK; 1 µM) | %Inh ([1]; 1 µM) | %Inh ([2]; 1 µM) | %Inh ([3]; 1 µM)
CCc1nc(-c2cccc(C)c2)c(-c2ccnc(NC(=O)c3ccccc3)c2)s1 | 0% | 29% | 14% | 1% | 6% | 16% | 22% | 3% | 19% | 8% | – | – | – | – | – | – | – | –
Cc1ccc(O)cc1Nc1cc(C(F)(F)F)nc2ccc(-c3ccncc3)cc12 [GW630823] | 0% | 0% | 0% | 56% | 0% | 19% | 0% | 0% | 0% | 0% | – | – | – | – | – | – | – | –
Fc1ccc(-c2ncn(CCCNCc3ccccc3)c2-c2ccncc2)cc1 | 5% | 0% | 24% | 9% | 19% | 21% | 0% | 24% | 36% | 8% | – | – | – | – | – | – | – | –
FC(F)(F)c1ccc(-c2cc(-c3c[nH]nc3-c3ccccn3)ccn2)cc1 [GW599550] | 0% | 0% | 25% | 5% | 3% | 11% | 29% | 0% | 14% | 0% | – | – | – | – | – | – | – | –
Nc1nc(-c2cccnc2)c(-c2ccnc3ccccc23)s1 [GW684083] | 0% | 2% | 42% | 16% | 1% | 15% | 6% | 0% | 0% | 0% | – | – | – | – | – | – | – | –
CS(=O)(=O)CCNCc1nc(-c2ccc3ncnc(Nc4ccc(OCc5cccc(F)c5)c(Cl)c4)c3c2)cs1.Cl [GW583340] | 0% | 1% | 0% | 0% | 5% | 0% | 24% | 0% | 0% | 0% | – | – | – | – | – | – | – | –
O=C(CCO)NCCn1ccc2ncnc(Nc3ccc(Oc4cccc(C(F)(F)F)c4)c(Cl)c3)c21 | 0% | 0% | 0% | 0% | 0% | 0% | 0% | 36% | 0% | 0% | – | – | – | – | – | – | – | –
Nc1nc(-c2ccccn2)c(-c2ccnc3ccccc23)s1 [GW548057] | 0% | 0% | 33% | 0% | 0% | 5% | 28% | 5% | 22% | 0% | – | – | – | – | – | – | – | –
COC(=O)c1c(-c2ccccc2)c2cc(Cl)ccc2c(=O)n1Cc1ccc(S(C)(=O)=O)cc1 | 0% | 5% | 11% | 19% | 9% | 21% | 0% | 0% | 5% | 4% | – | – | – | – | – | – | – | –
CC(C)N1CCC(n2cnc(-c3ccc(F)cc3)c2-c2ccnc(N)n2)CC1 [SB-223132] | 0% | 0% | 0% | 23% | 0% | 0% | 0% | 56% | 0% | 24% | – | – | – | – | – | – | – | –
Cl.Cn1ccc(-c2cccc(Nc3ccnc4cc(-c5nccs5)ccc34)c2)n1 [GW525701] | 0% | 0% | 41% | 0% | 15% | 7% | 18% | 0% | 0% | 0% | – | – | – | – | – | – | – | –
Cn1cc(-c2ccc3c(c2)CCN3C(=O)Cc2cccc(C(F)(F)F)c2)c2c(N)ncnc21 [GSK2606414] | 3% | 1% | 0% | 15% | 10% | 12% | 7% | 0% | 34% | 0% | – | – | – | – | – | – | – | –
COc1ccc(-c2oc3ncnc(N)c3c2-c2ccc(OC)cc2)cc1 [SB-589132] | 0% | 0% | 56% | 15% | 58% | 19% | 25% | 31% | 1% | 19% | – | – | – | – | – | – | – | –
C[C@H]1CC[C@@H](C(=O)Nc2ccccc2)CN1c1cc(-c2ccc3c(N)n[nH]c3c2)nc(N)n1 [GSK2283293] | 0% | 0% | 0% | 16% | 0% | 17% | 0% | 0% | 0% | 0% | – | – | – | – | – | – | – | –
CCn1c(-c2ccncc2)nc2cnccc21 [SB-735216] | 0% | 7% | 6% | 0% | 17% | 0% | 15% | 12% | 10% | 0% | – | – | – | – | – | – | – | –
CNc1nccc(-c2c(-c3ccc(F)cc3)ncn2C2CCN(C)CC2)n1 [SB-222903] | 0% | 5% | 0% | 0% | 0% | 5% | 24% | 5% | 5% | 0% | – | – | – | – | – | – | – | –
COc1ccc(-c2nc3n(c2-c2ccncc2)CCC3)cc1 [SKF-104493] | – | – | – | 0% | – | – | – | – | – | 0% | 1% and 0% | 5% and 0% | 12% and 0% | 0% and 2% | 0% and 1% | 0% and 9% | 43% and 41% | 11% and 0%
Cn1ccc2ncnc(Nc3ccc(Oc4cccc(Cl)c4)c(Cl)c3)c21 | 0% | 16% | 27% | 6% | 27% | 23% | 16% | 0% | 15% | 4% | – | – | – | – | – | – | – | –
